# In PubChem BioAssay (Tox21):
# Records with an inconclusive call do not appear. A call without a number means that no potency is given here. The source made the active and inactive calls. The call rests on the fitted dose curve.
# Assay: cAMP Responsive Elements (CRE) small molecule agonists, cell-based qHTS assay (AID 1963590)
# Conditions: CRE-bla HEK293T, beta-lactamase FRET ratio, 3 h; series mostly up to 92.4 µM
# Excerpt: U.S. Tox21 Program National Center for Advancing Translational Sciences [NCATS] Division of Preclinical Innovation [DPI] U.S. Environmental Protection Agency [EPA] National Institutes of Environmental Health Sciences [NIEHS] National Toxicology Program [NTP] U.S. Food and Drug Administration [FDA] Tox21 Assay Overview: CREB (cyclic-AMP Responsive Element Binding Protein) is a cellular transcription factor. It binds to certain DNA sequences called cAMP Responsive Elements (CRE) and regulates the transcription of the genes. […] This cell line can be used to find agonists/antagonists of the cyclic AMP signaling pathway. The activation of the report gene under culture conditions can be detected by fluorescence intensity. This cell line has been used to screen the Tox21 10K compound library to identify agonists that induce oxidative stress.
# Tox21 Assay Protocol Summary: CRE-bla Hek 293T cells were suspended in assay medium (DMEM containing 10% dialyzed FBS, 0.1 mM NEAA, 1 mM sodium pyruvate and 25 mM HEPES) and dispensed at 2,000 cells/5 uL /well into 1536-well black wall/clear bottom plates using a Multidrop Combi (ThermoFisher Scientific, Waltham, MA) dispenser. After the assay plates were incubated at 37 C/5% CO2 for 18 hrs, 23 nL of compounds dissolved in DMSO, positive controls or DMSO only was transferred to the assay plate by a pintool workstation (Kalypsys, San Diego, CA). After the plates were incubated at 37 C/5% CO2 for 3 hrs, 1 uL of LiveBLAzer B/G FRET substrate (Invitrogen, Carlsbad, CA) was added to each well using Bioraptr Flying Reagent Dispenser (FRD, Aurora Discovery, San Diego, CA). The plates were incubated at room temperature for 2 h.
row,SMILES,Potency
1,CC1=C(C)S(=O)(=O)CCS1(=O)=O,inactive
2,CN(C)C,inactive
3,CC(C)(C)[C@@H](O)[C@@H](Cc1ccc(Cl)cc1)n1cncn1,inactive
4,C/C=C/C(=O)N(CC)c1ccccc1C,inactive
5,NC(=O)NO,inactive
6,CNC[C@H](O)[C@@H](O)[C@H](O)[C@H](O)CO,inactive
7,Cc1cc(Cc2ccc(N)c(C)c2)ccc1N,inactive
8,Cc1cccc(C)c1O,inactive
9,CC(=O)CCC(=O)O,inactive
10,COCC(C)O (stereo not given),inactive
11,CC(=O)OC(C)C,inactive
12,CCCOC(=O)c1ccccc1,inactive
13,O=C(O)C1=NN(c2ccc(S(=O)(=O)O)cc2)C(=O)C1,inactive
14,Cc1cccc(O)c1C,inactive
15,C[C@]12CC[C@@H]3c4ccc(O)cc4CC[C@H]3[C@@H]1CC[C@@H]2O,inactive
16,COc1ccc(CCC(C)=O)cc1,inactive
17,Cc1cc(=O)[nH]c(C(C)C)n1,inactive
18,O=C(O)c1cccc(C(=O)O)c1,inactive
19,CC(=O)/C=C/C1=C(C)CCCC1(C)C,inactive
20,CCCCCCCC(=O)OC,inactive

row,SMILES,Potency
1,CC(=O)C1=C(C)[C@@H]2C[C@@]3(C1)[C@H](C)CC[C@H]3C2(C)C,inactive
2,Cc1cn([C@H]2C=C[C@@H](CO)O2)c(=O)[nH]c1=O,inactive
3,CCCCCCCCCCC=CC1CC(=O)OC1=O (stereo not given),inactive
4,O=C(O)Cc1cccc2ccccc12,inactive
5,O=S(=O)(O)NC1CCCCC1,inactive
6,CN(C)CCOCCN(C)C,inactive
7,CC(=O)C(C)C,inactive
8,CCCCCCCCCCCCCO,inactive
9,O=C(O)C(=O)O,inactive
10,CC(C)OB(OC(C)C)OC(C)C,inactive
11,CC1COC(=O)O1 (stereo not given),inactive
12,OC[C@@H](O)[C@@H](O[C@@H]1O[C@H](CO)[C@H](O)[C@H](O)[C@H]1O)[C@H](O)[C@@H](O)CO,inactive
13,CCCCC(C=O)CC (stereo not given),inactive
14,O=C(O)CCCC[C@@H]1SC[C@@H]2NC(=O)N[C@@H]21,inactive
15,CC1CCC2CC1C2(C)C (stereo not given),inactive
16,Cc1ccc(C)c(S(=O)(=O)O)c1,inactive
17,CC(=O)Nc1ccccc1,inactive
18,CC1=CCC2CC1C2(C)C (stereo not given),inactive
19,CCCC(C)=O,inactive
20,CCc1cc(C(N)=S)ccn1,inactive
